# RPL19A TOR yeast = RPL19A-GFP expression modulators in yeast, primary screen, cell-based, S. cerevisiae, multiplex flow cytometry, MLPCN | actives 0.3% (n = 330,000) | AID 2025, 2009 | S. cerevisiae RPL19A-GFP strain, 3 h; active compounds read low | percent response vs DMSO, % at 10 µM;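 active = percent response vs DMSO below 50%; inconclusive = fewer than 70 events counted for the yeast strain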;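 also: median channel GFP fluorescence of the barcoded RPL19A-GFP strain; ratio of sample median GFP to plate DMSO average so 100% = DMSO; lower means less RPL19A-GFP as with rapamycin TOR inhibition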
# LAP4-GFP MLPCN = modulators of LAP4-GFP expression in yeast, primary screen, S. cerevisiae, multiplex flow cytometry, MLPCN library | 3 h; median GFP as percent of DMSO wells | GFP response vs DMSO, % at 10 µM | actives 0.34% (n = 320,000) | AID 2023, 2009;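 active = GFP response vs DMSO above a set limit, about the screen mean plus 3 SD, cut at about 150% in these data; inconclusive = under 70 cell events counted for the yeast strain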
# CIT2 TOR yeast = modulators of CIT2-GFP expression in yeast, primary screen, S. cerevisiae, GFP fusion, multiplex flow cytometry, MLPCN library. S. cerevisiae CIT2-GFP strain, 3 h; 100 means same as DMSO wells. GFP response vs DMSO, % at 10 µM. actives 0.065% (n = 320,000). AID 2029, 2009;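 active = GFP response relative to DMSO above a set limit, near the screen mean plus 3 SD, cut at about 150% in these data; inconclusive = Fewer than 70 cells measured for a yeast strain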;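 also: ratio of well median GFP fluorescence to mean of DMSO wells on the plate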
# AGP1-GFP MLPCN = modulators of AGP1-GFP expression in yeast TOR pathway, primary screen, cell-based, multiplex flow cytometry, S. cerevisiae, MLPCN library | 3 h; GFP as percent of DMSO wells | GFP response vs DMSO, % at 10 µM | actives 0.02% (n = 320,000);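 active = GFP response relative to DMSO above a set limit, near screen average plus 3 SD, cut at about 150% in these data; inconclusive = fewer than 70 cells counted for the yeast strain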;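 also: median GFP channel fluorescence of the gated AGP1 strain per well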
# MEP2-GFP yeast = modulators of MEP2-GFP levels in yeast, primary screen, S. cerevisiae, multiplex flow cytometry, MLPCN library; S. cerevisiae MEP2-GFP strain, 3 h; 100% = DMSO control level; GFP response vs DMSO, % at 10 µM; actives 0.51% (n = 330,000);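 active = GFP response versus DMSO above a set limit, roughly screen mean plus 3 SD, cut at about 180% in these data; inconclusive = fewer than 70 cells counted for a yeast strain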;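 also: median GFP fluorescence of the barcode-gated MEP2-GFP cells per well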
# VLA-4 inh = inhibition in human VLA-4 binding assay, primary screen, VLA-4 allosteric modulator project, MLPCN library, flow cytometry, VLA-4 expressing cells; Integrin alpha-4 (Homo sapiens), P13612; ligand binding flow cytometry; inhibition, % (about 7 µM as worked out from the volumes in the protocol); actives 0.2% (n = 330,000); in the data active = inhibition above about 50%
# Target sequence (P13612 whole entry, looked up): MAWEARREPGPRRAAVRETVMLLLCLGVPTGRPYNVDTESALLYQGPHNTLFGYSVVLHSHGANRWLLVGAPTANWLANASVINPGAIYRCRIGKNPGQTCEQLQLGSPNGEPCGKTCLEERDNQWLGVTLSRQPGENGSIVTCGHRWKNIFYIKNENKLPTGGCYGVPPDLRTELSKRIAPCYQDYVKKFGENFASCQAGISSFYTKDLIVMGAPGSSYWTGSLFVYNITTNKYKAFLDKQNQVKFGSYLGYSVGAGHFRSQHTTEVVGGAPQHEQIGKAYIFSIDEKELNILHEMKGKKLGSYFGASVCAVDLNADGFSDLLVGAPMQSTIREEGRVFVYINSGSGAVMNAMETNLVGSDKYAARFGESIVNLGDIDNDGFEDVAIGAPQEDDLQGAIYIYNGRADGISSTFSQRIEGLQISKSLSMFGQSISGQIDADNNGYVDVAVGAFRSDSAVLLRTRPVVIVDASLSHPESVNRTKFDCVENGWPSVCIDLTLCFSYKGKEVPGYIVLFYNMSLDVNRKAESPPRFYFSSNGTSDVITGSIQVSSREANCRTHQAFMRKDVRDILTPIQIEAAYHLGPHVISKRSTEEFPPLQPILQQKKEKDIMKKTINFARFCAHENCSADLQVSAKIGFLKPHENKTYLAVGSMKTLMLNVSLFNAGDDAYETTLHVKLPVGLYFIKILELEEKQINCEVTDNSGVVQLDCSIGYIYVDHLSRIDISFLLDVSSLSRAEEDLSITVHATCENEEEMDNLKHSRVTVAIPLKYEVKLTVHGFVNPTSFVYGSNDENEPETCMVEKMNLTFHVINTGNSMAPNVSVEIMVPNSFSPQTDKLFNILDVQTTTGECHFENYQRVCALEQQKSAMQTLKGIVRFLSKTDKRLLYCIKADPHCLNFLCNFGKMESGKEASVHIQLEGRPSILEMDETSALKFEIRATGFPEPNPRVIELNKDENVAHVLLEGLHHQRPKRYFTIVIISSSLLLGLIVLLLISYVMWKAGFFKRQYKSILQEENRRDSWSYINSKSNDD
# * = called active by the depositor; ? = inconclusive; . = no result given; + = active, no number; [ ] = another dose, or the depositor's remark. A selection: hits, their analogues and other compounds. The true share with any hit is near 1.1%.
SMILES,RPL19A TOR yeast,LAP4-GFP MLPCN,CIT2 TOR yeast,AGP1-GFP MLPCN,MEP2-GFP yeast,VLA-4 inh
N#C/C(C(=O)Nc1ccc(Cl)cc1)=C(/S)Nc1ccccc1,101,194*,115,84,110,-9
COc1ccc(OC)c(C2=Nn3c(nnc3-c3ccncc3)SC2)c1,43*[may fluoresce violet],77,?,?,265*[may fluoresce violet],-4
N#CC(C(=O)NCCc1ccccc1)c1nc2ccccc2nc1N1CCCCC1 (stereo not drawn),101,91,104,105,101,-2
CC1(c2ccc(OCC(N)=O)cc2)NC(=O)NC1=O (stereo not drawn),104,95,98,98,102,2
CCC(=O)c1cn(/C(=C\C(=O)OC(C)(C)C)CCC(OC)OC)cc1CC,90,127,92,78,81,-28
Cc1ccn2c(c1)nc(=O)c1cc(S(=O)(=O)N3CCOCC3)ccc12,100,95,100,97,98,9
COc1ccc2c(c1)c(C(C)=O)c(C)n2-c1ccccc1OC,80,151*,95,91,100,-3
Cc1csc(=O)n1CCC(=O)OCC(=O)Nc1cccc(C#N)c1,101,101,91,104,100,19
O=C(C1CCN(Cc2ccc(F)cc2)CC1)N(CCO)Cc1ccccc1,67,82,?,24,422*[may fluoresce violet],13
O=C(OC1CCOC1=O)c1ccc(Cl)c(S(=O)(=O)N2CCCCC2)c1 (stereo not drawn),97,95,97,100,95,-3
CCc1ccc(NC(=O)CN(C)S(=O)(=O)c2ccc3[nH]c(=O)oc3c2)cc1,102,99,103,101,106,2
Cc1ccc2c([N+](=O)[O-])cccc2n1,99,88,95,99,96,-2
O=C(COc1ccc(OCc2ccccc2)cc1)NN=C1CCCC1,95,152*,84,107,121,20
Cc1ccc([N+](=O)[O-])cc1NC(=O)C(C)N1CCCCC1 (stereo not drawn),49*[may fluoresce violet],73,?,19,185*[may fluoresce violet],-4
COc1ccc(CNC(=O)CCSCc2cccc(F)c2)cc1,99,98,97,97,107,13
O=C(COc1cccc(NC(=O)c2cccc([N+](=O)[O-])c2)c1)c1ccc(Br)cc1,61,59,?,?,259*[may fluoresce violet],0
Cc1cc(C)n(-c2nc(Nc3ccccc3C)nc(-n3nc(C)cc3C)n2)n1,101,100,100,108,104,-2
Oc1c(C(c2ccc(Cl)cc2)N2CCCC2)cc(Cl)c2cccnc12 (stereo not drawn),57,389*[may fluoresce violet],?,?,168,-21
COc1ccc(CCNc2nc(C)nc3c2oc2ccccc23)cc1OC,42*[may fluoresce violet],93,?,.,200*[may fluoresce violet],15
O=C(COC(=O)c1ccc(Cl)nc1)Nc1ccc2c(c1)OCCO2,100,109,97,100,99,0
O=C1CNC(=O)N1,40*[may fluoresce violet],88,?,?,236*[may fluoresce violet],-13
O=C(c1ccc(Cl)cc1)N1CCCOC1,50,89,?,?,410*[may fluoresce violet],3
Cc1ccc(NC(=O)C(Nc2ccccc2)c2ccccc2)cc1 (stereo not drawn),100,91,89,93,101,-9
COc1cccc2oc3cc(C#CC4(O)CCCCC4)ccc3c(=O)c12,94,127,64,81,94,9
COC(=O)CNC(=O)C1CCN(S(=O)(=O)c2cccc3nsnc23)CC1,20*[may fluoresce violet],82,?,?,128,-1
SMILES,RPL19A TOR yeast,LAP4-GFP MLPCN,CIT2 TOR yeast,AGP1-GFP MLPCN,MEP2-GFP yeast,VLA-4 inh
Cc1ccc(N2CC(C(=O)OCc3nnc(-c4ccccc4)o3)CC2=O)cc1 (stereo not drawn),96,155*,75,84,92,-9
CCOC(=O)c1sc(NC(=O)C2CC(=O)N(c3ccc4c(c3)OCCO4)C2)nc1C (stereo not drawn),97,108,90,100,98,-3
COC(=O)n1c(=S)oc2cc(Cl)ccc21,66,159*,66,81,107,-5
O=C1C2C(C(=O)N1/N=C/c1cc(Br)cc([N+](=O)[O-])c1O)C1C=CC2C12CC2 (stereo not drawn),50,120,?,.,193*[may fluoresce violet],8
COc1ccccc1OC(C)C(=O)Nc1ccccc1C(=O)NCC1CCCO1 (stereo not drawn),68,90,85,53,177*,3
N#CCCN(C(=O)COC(=O)CCNS(=O)(=O)c1ccccc1)c1ccccc1,96,92,102,94,98,11
Cc1ccc([N+](=O)[O-])cc1N=C1C(=O)Nc2ccccc21,55,68,?,?,616*[may fluoresce violet],7
COc1ccc(-c2nnc(SCC(=O)NC3CCCCC3)o2)cc1,62,98,?,32,200*[may fluoresce violet],9
COc1ccc(NC(=O)c2c(N)no[n+]2[O-])cc1,97,91,96,87,94,3
CC1(C)C(=S)N(Cc2ccccc2)c2ccccc21,100,98,103,102,108,10
Cc1ccc(NC(=O)c2cc3c(CO)cnc(C)c3oc2=Nc2cccc(C(N)=O)c2)cc1,100,.,98,105,134,-8
O=C(NNS(=O)(=O)c1ccccc1)c1cnn(-c2ccccc2)c1-n1cccc1,79,100,?,.,196*[may fluoresce violet],-3
COc1cccc(N2CCN(c3ccc4nnc(CCC(=O)Nc5ccc(F)cc5)n4n3)CC2)c1,55,81,?,?,238*[may fluoresce violet],3
CCOC(=O)N1CCN(C(=O)Cn2ncn3nc(-c4cccs4)cc3c2=O)CC1,25*[may fluoresce violet],94,?,?,469*[may fluoresce violet],8
CN(CC(=O)Nc1cccc(F)c1)C(=O)c1ccncc1,103,96,109,95,99,-2
Cc1c(C(=O)OC(C)CCN(C)C)oc2ccccc12 (stereo not drawn),55,91,?,19,176*[may fluoresce violet],15
CC1C(=O)N(Cc2cccc(F)c2)c2ccccc2N1C(=O)c1ccccc1 (stereo not drawn),63,97,?,?,263*[may fluoresce violet],-29
O=C1Nc2ccc(Br)cc2C1(O)Cc1ccncc1 (stereo not drawn),16*[may fluoresce violet],112,?,?,438*[may fluoresce violet],-3

# Screening results deposited in PubChem by NMMLSC.
